Source: PMC4336329 (PLoS ONE, 2015)
The campaign covered roughly 310,000 compounds. About 14,000 (4.5%) showed an effect of 50% or more. Effects have a minus sign here. The full list was thinned out, with strong results kept by preference.

These compounds were tested against human ether-à-go-go-related gene (hERG) potassium channel (human, UniProt Q12809) (assay: primary screen, population patch clamp on CHO cells stably expressing hERG; higher = less effect of the substance).
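Note: peak tail current of the secondary pulse compared with the same well before compound.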

Sequence of human ether-à-go-go-related gene (hERG) potassium channel (Q12809 whole entry, looked up): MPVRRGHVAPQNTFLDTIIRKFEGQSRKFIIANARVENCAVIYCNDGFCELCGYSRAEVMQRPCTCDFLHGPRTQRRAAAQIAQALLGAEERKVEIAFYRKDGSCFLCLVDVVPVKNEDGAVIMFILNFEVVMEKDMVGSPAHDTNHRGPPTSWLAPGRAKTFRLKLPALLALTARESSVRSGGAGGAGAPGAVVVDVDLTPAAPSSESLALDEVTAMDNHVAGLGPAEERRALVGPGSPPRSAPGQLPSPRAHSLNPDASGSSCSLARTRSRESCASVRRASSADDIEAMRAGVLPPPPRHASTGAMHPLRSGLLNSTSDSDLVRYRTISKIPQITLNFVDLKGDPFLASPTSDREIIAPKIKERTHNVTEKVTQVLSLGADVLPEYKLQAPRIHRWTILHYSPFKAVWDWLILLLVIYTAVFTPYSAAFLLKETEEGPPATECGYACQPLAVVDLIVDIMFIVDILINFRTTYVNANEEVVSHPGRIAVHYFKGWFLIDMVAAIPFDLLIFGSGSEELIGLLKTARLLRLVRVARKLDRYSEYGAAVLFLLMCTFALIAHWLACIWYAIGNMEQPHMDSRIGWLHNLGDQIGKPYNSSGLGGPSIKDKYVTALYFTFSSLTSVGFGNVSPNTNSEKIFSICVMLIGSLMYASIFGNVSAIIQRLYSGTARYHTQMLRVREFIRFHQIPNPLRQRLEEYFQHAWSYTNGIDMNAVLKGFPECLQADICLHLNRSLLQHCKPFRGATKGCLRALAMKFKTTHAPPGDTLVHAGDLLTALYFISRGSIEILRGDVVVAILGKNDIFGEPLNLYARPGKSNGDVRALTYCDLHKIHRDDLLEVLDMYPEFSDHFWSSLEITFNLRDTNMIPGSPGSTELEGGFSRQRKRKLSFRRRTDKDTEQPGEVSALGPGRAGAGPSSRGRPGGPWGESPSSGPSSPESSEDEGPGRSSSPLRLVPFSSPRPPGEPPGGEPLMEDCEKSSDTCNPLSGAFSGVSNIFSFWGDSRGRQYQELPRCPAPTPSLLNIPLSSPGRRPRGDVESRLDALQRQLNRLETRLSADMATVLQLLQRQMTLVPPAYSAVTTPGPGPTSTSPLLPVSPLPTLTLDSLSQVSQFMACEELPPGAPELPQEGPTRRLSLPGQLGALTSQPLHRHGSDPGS

Row | Compound | hERG current change (%, negative = inhibition) at 10uM [%]
1 | O=C(NCC1CCC(C(=O)O)CC1)OCc1ccccc1 (centres unmarked) | 3.13
2 | N#CC(c1ccccc1)N1CCOCC1 (centres unmarked) | 6.63
3 | CC1(C)CC(=O)c2cn3nc(C(F)(F)F)nc3nc2C1 | 4.21
4 | CC(=O)c1ccc(NC(=O)CSc2ccc3nnc(-c4cccnc4)n3n2)cc1 | -28.8
5 | COCC1CCN(Cc2cn[nH]c2-c2ccc(OC)c(F)c2)C1 (centres unmarked) | -4.22
6 | C/C(=N\NC(=O)C(O)(c1ccccc1)c1ccccc1)c1ccc(C)o1 | -2.62
7 | O=C(c1ccccc1)N1N=C(c2ccccc2)CC1c1ccccc1[N+](=O)[O-] (centres unmarked) | 13.4
8 | C=CCn1c(SCC(=O)Nc2ccc3c(c2)OCO3)nnc1-c1ccccc1 | -34.7
9 | CCCCC(=O)NC(c1ccco1)c1c(O)ccc2ccccc12 (centres unmarked) | -2.6
10 | Cc1c[n+](CC(=O)c2ccccc2)cs1.[Br-] | 22
11 | S=C(Nc1ccc(Cl)cc1)NC1CC2CCCC(C1)N2C1CCCC1 (centres unmarked) | -55.5
12 | COc1ccccc1OCC(O)Cn1c(=N)n(CCN2CCCCC2)c2ccccc21.Cl (centres unmarked) | -65.4
13 | CC(C)c1ccc(N(CC(=O)NCCc2ccccc2)C(=O)c2csnn2)cc1 | -60
14 | O=C(c1cc(Br)ccc1OC(F)F)N1CCN2CCCC2C1 (centres unmarked) | -4.15
15 | COc1ccc(OC)c(-n2c(CNC3CCN(Cc4ccccc4)CC3)nc3ccccc3c2=O)c1 | -76.6
16 | COCCC(=O)N1CCCC(CCC(=O)NCc2ccc(F)c(F)c2)C1 (centres unmarked) | 22.8
17 | CCCC(=O)Nc1ccc2oc(-c3ccncc3)nc2c1 | 5.92
18 | C=CCSC1=C(C#N)C(c2ccccc2OC)CC(=O)N1 (centres unmarked) | -2.19
19 | O=C(c1ccccc1-c1nc(-c2ccc(Cl)cc2)no1)N1CCCC1 | 0.639
20 | Cc1c(C(=O)Nc2nnc(C3CC3)s2)oc2c(Cl)cccc12 | 8.02
21 | O=C(NCCSCc1ccccc1)c1ccc(Cl)c(S(=O)(=O)N2CCOCC2)c1 | -50
22 | Fc1ccc2c(c1)nnn2C1CCN(Cc2ccccc2)CC1 | -61.4
23 | C=CCn1c(CCNC(=O)c2ccccc2F)nnc1SCC(=O)Nc1ccc(OC)cc1 | 3.94

Row | Compound | hERG current change (%, negative = inhibition) at 10uM [%]
24 | CCOc1ccc(N2CC(C(=O)Nc3nnc(CC)s3)CC2=O)cc1 (centres unmarked) | -53.6
25 | CCOC(=O)c1c(NC(=S)N2CCOCC2)sc2c1CCN(C(=O)OCC)C2 | -1.31
26 | O=C1C(=O)N(c2ccccn2)C(c2ccc(Br)cc2)/C1=C(/O)c1ccc(Br)cc1 (centres unmarked) | -47.8
27 | CCCCc1c(C)nc2ccccc2c1SCCC(=O)O | 14.8
28 | COc1ccc(N2CCN(C(=O)c3ccc(CNS(=O)(=O)c4ccc(C)cc4)cc3)CC2)cc1 | 13.9
29 | O=C(Cc1ccc(Cl)cc1)NCCS(=O)(=O)N1CCN(c2ccccc2F)CC1 | -10.6
30 | Cc1ccc(OCC(=O)N/N=C/c2ccncc2)cc1C | 5.75
31 | COc1ccc(S(=O)(=O)N2CCN(C(=S)Nc3ccc(S(N)(=O)=O)cc3)CC2)cc1 | 15.7
32 | CCN1CCN(C(=O)c2cc3c(s2)-c2ccccc2S(=O)(=O)C3)CC1 | -11.2
33 | Cc1cc2nc(-c3ccc(SCC(=O)Nc4ccc5c(c4)OCCO5)nc3)[nH]c2cc1C | 2.26
34 | COc1ccc(N2CCN(C(c3ccc4ncccc4c3)c3nnnn3C(C)C)CC2)cc1 (centres unmarked) | -51.7
35 | Cc1cc(S(=O)(=O)N2CCOCC2)ccc1OCC(=O)Nc1cccc(C(F)(F)F)c1 | 19.8
36 | CCN(CC(=O)Nc1ccc2c(c1)OCCO2)Cc1nc2cc(Cl)ccc2c(=O)[nH]1 | -29
37 | Cc1ccccc1C(=O)Nc1nnc(-c2cccnc2)o1 | 18.4
38 | O=C(Nc1ccc(S(=O)(=O)N2CCCC2)cc1)c1ccc2c(=O)n3c(nc2c1)CCCCC3 | 9.23
39 | CCC(=O)NN1CCN(c2ccncc2S(=O)(=O)N2CCCCC2)CC1 | 5.14
40 | CC(C)(C)C(=O)OCc1nc(-c2ccc3c(c2)OCCO3)cs1 | 10.8
41 | CC(=O)Nc1sc(C)c(C)c1C(=O)OCC(=O)Nc1ccccc1 | 5.91
42 | COc1ccc(NC(=O)C2=CC(c3ccco3)=NS(=O)(=O)N2C)cc1 | 0.0772
43 | COc1ccc(-c2csc(-c3cc4ccccc4oc3=N)n2)cc1 | -4.44
44 | O=C(/C=C/c1ccccc1Cl)N(Cc1ccc(Cl)cc1)C1CCS(=O)(=O)C1 (centres unmarked) | 1.48
45 | O=C(NN1C(=O)c2ccccc2NC1c1ccco1)c1ccc(Br)cc1 (centres unmarked) | -76.6
46 | CCCCNC(=O)CCC(=O)N1CCN(C(c2ccccc2)c2ccccc2)CC1.Cl | -7.34

Row | Compound | hERG current change (%, negative = inhibition) at 10uM [%]
47 | CCOc1cc(CNc2nn[nH]n2)ccc1OCC(=O)NC(C)(C)C | 13.2
48 | CCC(Oc1ccccc1)C(=O)Nc1ccccc1N1CCCCC1 (centres unmarked) | 5.6
49 | CN1CCC(N(C)C(=S)Nc2ccc(SC(F)F)cc2)CC1 | -56.6
50 | O=C(c1ccco1)N1CCC(c2nc3ccccc3[nH]2)CC1 | -5.9
51 | C#CC[N+](C)(C)CCCCCCCCCCCC.[Br-] | -50.7
52 | CCN1CCN(c2nc(N)c([N+](=O)[O-])c(Nc3ccc(C)c(C)c3)n2)CC1 | -6.91
53 | CC1CCN(C(=S)SCc2nc(N)nc(Nc3ccccc3)n2)CC1 | -2.72
54 | CN(C)C1=NC[C@H](Cc2ccccc2)N1CCCCc1ccccc1 | -71
55 | NC(N)=N/N=C/c1c(Cl)cccc1Cl | -10.3
56 | CCn1c(=O)c2ccccc2n(Cc2cccc(C)c2)c1=O | 3.93
57 | Cc1cc(Br)ccc1OCCCCN1CCCCC1.O=C(O)C(=O)O | -78.9
58 | COc1cccc(C(=O)NN2C(=S)N(c3ccccc3)C(=O)C2CC(N)=O)c1 (centres unmarked) | 16.2
59 | Cc1ccc(S(=O)(=O)NCc2c(-c3ccccc3)c3cc(Cl)ccc3[nH]c2=O)cc1 | 7.18
60 | CCOC(=O)C1=c2s/c(=C\c3cccnc3)c(=O)n2C(N)=C(C(=O)OC)C1c1cccnc1 (centres unmarked) | 14.7
61 | COc1cc(C(=O)N2CCN(c3ccc([N+](=O)[O-])cc3)CC2)ccc1OCc1c(C)noc1C | -60.2
62 | Cc1c(C(=O)Nc2ccc(S(=O)(=O)Nc3ncccn3)cc2)oc2ccc(Cl)cc12 | -17.4
63 | COc1ccc(NS(=O)(=O)c2cccc3nsnc23)cc1Cl | 11.2
64 | Cc1cc(N)n2nc(C)c(-c3ccccc3)c2n1 | -21.9
65 | C[C@H]1CN=C(N(C)C)N1CCCCc1ccccc1 | -25.5
66 | N/C(=N\OC(=O)c1ccc2ccccc2c1)c1cccc([N+](=O)[O-])c1 | 5.05
67 | Cc1c(Cl)ccc(S(=O)(=O)Nc2cccnc2)c1Cl | 13.6
68 | COc1ccc(OC)c(CNC(=O)C2CCCN(c3ncnc4c3nc3n4CCCCC3)C2)c1 (centres unmarked) | -59
69 | Cc1oc(-c2cccc(F)c2)nc1CN1CCCN(C(=O)c2ccco2)CC1 | -74.7

Row | Compound | hERG current change (%, negative = inhibition) at 10uM [%]
70 | O=C(c1cc(-c2ccccc2)n[nH]1)N1CCc2c([nH]c3ccccc23)C1c1ccccn1 (centres unmarked) | 14.5
71 | CCCCc1cc(=O)oc2c3c(cc(OCC(=O)NCCCO)c12)OC(C)(C)CC3 | -18.1
72 | N/C(=N\OC(=O)CC1CCCCC1)c1cccc([N+](=O)[O-])c1 | -6.21
73 | CCOc1ccc(S(=O)(=O)Nc2cccc(C(=O)NCC(c3ccccc3)N(C)C)c2)cc1 (centres unmarked) | -12
74 | CN(C)c1ccc(C2C3C(=O)NC(=O)C3ON2c2ccc(Cl)cc2)cc1 (centres unmarked) | -64
75 | N#C/C(=C\c1cc2c(cc1Br)OCO2)c1ccc(C(=O)O)cc1 | 13.2
76 | CN(Cc1c(F)cccc1Cl)C(=O)c1cccc(S(=O)(=O)NCc2ccccc2)c1 | -28
77 | Cc1cccc(N2CCN(C(=O)C3CCCN(S(=O)(=O)c4c(C)noc4C)C3)CC2)c1C (centres unmarked) | -22.3
78 | CCN(CC(=O)Nc1ccccc1C(=O)Nc1ccccc1)Cc1nc2ccccc2c(=O)[nH]1 | -75.6
79 | CC(=O)NN1C(=O)c2ccccc2NC1c1ccco1 (centres unmarked) | 15.7
80 | Cc1ccc(-c2cc(C(=O)N/N=C/C=C/c3ccccc3)n[nH]2)o1 | -7.76
81 | CCOC(=O)C1CCN(S(=O)(=O)c2ccc3[nH]c(=O)ccc3c2)CC1 | -45.3
82 | Cc1ccc(S(=O)(=O)NC(=NCC(=O)O)c2ccccc2)cc1 | 2.94
83 | Cl.O=C(CN1CCCCC1)Nc1cccc(Cl)c1 | -28.8
84 | CC(OC(=O)CCCOc1ccccc1)C(=O)NC(N)=O (centres unmarked) | 9
85 | CC(C)(C)C1CCC(OCC(O)CN2CCN(c3ccccc3)CC2)CC1.Cl (centres unmarked) | 1.42
86 | COc1cnn(-c2ccccc2)c(=O)c1SCc1ccc(Cl)c(Cl)c1 | -21.1
87 | O=C(Nc1nnc(-c2ccncc2)s1)Nc1ccccc1F | 14.2
88 | Cc1cc(C)c(C(=O)O)c(Cl)n1 | 5.94
89 | CN(C)CCCN(C(=O)c1ccc(S(=O)(=O)N(C)C2CCCCC2)cc1)c1nc2ccc(Br)cc2s1.Cl | 2.39
